Sampled rows, rich in hits. Any-hit rate of the full collection: about 2.7%.
SENP8 block-1: inhibitors of human SENP8 protease; inhibition, % at 10 µM; purified SENP8, Z-RLRGG-aminoluciferin cleavage, luminescence; 330,000 compounds, 1.2% hits; Q96LD8; in the data active = inhibition above about 50%
SENP7 block: inhibitors of human SENP7 protease | AID 434973 | Q9BQF6 | recombinant SENP7, Z-RLRGG-aminoluciferin luminescence, 40 min | inhibition, % at 5 µM | 330,000 compounds, 1.5% hits;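 active = inhibition above about 50% at the single test dose, limit read from the data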
HSP90 inh: inhibitors of HSP90 luciferase refolding in rabbit reticulocyte lysate | luciferase refolding luminescence, 3 h | 290,000 compounds, 0.91% hits | inhibition, % at 5.6 µM | AID 1789;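 active = inhibition above the screen-wide mean plus 3 SD, computed separately per campaign, cut at about 16% in these data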;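 note: inhibitors lower the luminescence because luciferase stays unfolded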
SENP6 inh: blocks the human protease SENP6. AID 2599. Recombinant SENP6 catalytic domain, aminoluciferin luminescence. 330,000 compounds, 1.8% hits. Q9GZR1. inhibition, % at 10 µM;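 active = inhibition above about 50% at the single tested dose, limit read from the data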
Target sequence (Q9GZR1 628-1112 limits assumed): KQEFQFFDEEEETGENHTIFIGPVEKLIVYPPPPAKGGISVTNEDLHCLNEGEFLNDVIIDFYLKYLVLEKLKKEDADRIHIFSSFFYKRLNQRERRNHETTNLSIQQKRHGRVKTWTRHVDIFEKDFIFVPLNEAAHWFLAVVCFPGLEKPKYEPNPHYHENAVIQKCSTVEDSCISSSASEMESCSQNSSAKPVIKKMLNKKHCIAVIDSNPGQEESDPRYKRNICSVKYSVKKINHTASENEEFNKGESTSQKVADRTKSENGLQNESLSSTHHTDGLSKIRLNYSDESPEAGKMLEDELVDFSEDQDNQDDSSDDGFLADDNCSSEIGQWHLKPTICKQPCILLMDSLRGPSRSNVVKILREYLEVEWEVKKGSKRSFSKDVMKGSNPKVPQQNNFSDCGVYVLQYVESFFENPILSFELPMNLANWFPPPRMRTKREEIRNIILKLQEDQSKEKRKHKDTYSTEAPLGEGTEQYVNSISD
SENP8 block-2: blocks human SENP8 cleavage of Nedd8 substrate. Q96LD8. inhibition, % at 20 µM. 360,000 compounds, 0.64% hits. AID 602440. recombinant SENP8, Nedd8 substrate fluorescence; in the data active = inhibition mostly above about 40%, no sharp cut-off; inactive = mostly below about 27%
Each line names hits and unclear results; the compound was inactive in the other large screens.

O=C(N/N=C/c1ccsc1)c1ccccn1	none
O=C(CSc1nnc2ccccn12)Nc1cccc(-c2nc3ccccc3s2)c1	SENP7 block 62.8
O=C(CCc1ccccc1)Nc1sc2c(c1C(=O)O)CCCC2	none (no result: HSP90 inh)
O=C(CCN1C(=O)/C(=C\C=C\c2ccccc2)SC1=S)Nc1ccccc1C(=O)O	none
COC(=O)c1cc2c(n1S(=O)(=O)c1ccc(C)cc1)C(=O)C(=O)c1[nH]cc(C(=O)OCc3ccccc3)c1-2	SENP8 block-2 108.4 (no result: SENP8 block-1, SENP7 block, HSP90 inh, SENP6 inh)
C=CCN1C(=O)/C(=C2\SC(N3CCOCC3)=NC2=O)c2cc(Br)ccc21	SENP8 block-2 41.0
O=C(/C=C/c1ccco1)Nc1ccc(C(=O)N2CCOCC2)cc1	none
Cc1ccc(N=c2c([N+](=O)[O-])nn(-c3ccc4c(c3)OCCO4)n2O)c(Cl)c1	HSP90 inh 16.8 (no result: SENP8 block-2)
C/C(=N/OC(=O)c1ccc(Cl)cc1Cl)c1oc(C)nc1C	SENP8 block-1 83, SENP7 block 87, SENP6 inh 90
CC(C)(C)SCCNC(=O)c1ccccc1	none
O=C(Nc1ccccc1)O[C@@H]1C[C@H]2CCC(=O)N3CC[C@@H](C1)[C@@H]23	SENP8 block-1 54.6, SENP7 block 59.8, SENP6 inh 56.4 (no result: SENP8 block-2)
Oc1csc(Cc2nc(-c3ccc(-c4ccccc4)cc3)cs2)n1	none
COc1ccc2ccccc2c1C1CC(=O)N2CN(Cc3ccco3)CSC2=C1C#N (stereo not drawn)	SENP8 block-2 45
COC(=O)c1c(-c2ccc(C)cc2)csc1NC(=S)NC(=O)c1ccc(F)cc1	none
COc1ccc2c(c1)c([C@@H]1[C@H](C)[C@H]3CCCC[C@H]3CN1S(=O)(=O)c1ccc(C)cc1)cn2C	none (no result: SENP8 block-1, HSP90 inh, SENP6 inh)
c1ccc(-c2nc3ccccn3c2NCc2ccc3c(c2)OCO3)cc1	none
CCCC(=O)N1c2ccccc2C(=C2SC(C(=O)OC)=C(C(=O)OC)S2)C(=S)C1(C)C	SENP8 block-2 67
CCN(/C(N)=N/c1nc(C)cc(C)n1)c1ccccc1	none
CC(=O)N1CCc2c(sc(NC(=O)C3CC3)c2-c2nc3ccccc3s2)C1	SENP6 inh 68
COc1cccc(C(c2c(C)[nH]n(-c3ccccc3)c2=O)c2c(C)[nH]n(-c3ccccc3)c2=O)c1OC	SENP8 block-2 73.4
O=C1c2cccc(Cl)c2C(=O)c2c1cccc2N1CCCC1	SENP8 block-2 74
Oc1ccc(/C=N/Nc2ccc(Cl)nn2)c(O)c1O	SENP8 block-2 49
CNC(=O)c1c(NC(=O)c2cccc(C)c2)sc2c1CCC2	none
COc1ccc(N=Nc2n(C)c3ccccc3[n+]2C)cc1	HSP90 inh 79 (no result: SENP8 block-1, SENP7 block, SENP6 inh, SENP8 block-2)
CC(C)C[C@@H](CSc1ccc(Br)cc1)N1CCN(CCc2ccccc2)CCC1=O	none (no result: HSP90 inh)
Cc1ccc(NC2=C(NC(=O)c3ccccc3)C(=O)c3ccccc3C2=O)cc1Cl	SENP8 block-2 62.1
COc1cc(F)ccc1S(=O)(=O)n1c(C)nc2ccccc21	none
O=C(N/N=C/c1ccc(N2CCOCC2)cc1)c1ccccc1OCCOc1ccccc1	none
O=C(Nc1nsc(-c2ccccc2)n1)c1cccs1	SENP7 block 62, SENP6 inh 64
C=C(C)CNC(=S)N/N=C/c1ccc([N+](=O)[O-])cc1	none
O=C(Nc1ccccc1)O[C@@H]1C[C@H]2CCCC(=O)N3CC[C@@H](C1)[C@@H]23	none (no result: SENP8 block-1, SENP7 block, HSP90 inh, SENP6 inh)
O=C(NC(=S)NNC(=O)c1ccccc1O)c1ccco1	none (no result: SENP8 block-1, SENP7 block, SENP6 inh)
Cc1ccc(F)c(NC(=O)/C(C#N)=C(\O)c2ccc(C(C)(C)C)cc2)c1	SENP8 block-1 52.7
Cc1c(C(=O)N2CCCCC2)c(S(=O)(=O)NCCc2ccc(S(N)(=O)=O)cc2)c(C)n1C	none
COc1ccc(/C=C/C(=O)c2cc3c(cc2N)OCO3)cc1	SENP8 block-1 96, SENP7 block 96, SENP6 inh 95
Cc1ccnn1CC(=O)N/N=C/c1ccc([N+](=O)[O-])s1	SENP6 inh 51
CCOc1cc(N2CCOCC2)c(OCC)cc1NC(=O)c1cnccn1	SENP8 block-2 32.1 (no result: HSP90 inh)
CCn1c(C)cc(C(=O)CN2C(=O)c3ccccc3S2(=O)=O)c1C	none (no result: HSP90 inh)
COc1ccc(-c2csc(Nc3ccccc3)[n+]2Cc2ccccc2)cc1	none
COC(=O)/C=C1\S/C(=N/N=C/c2ccc(Cl)cc2)NC1=O	SENP8 block-2 43
CCN(CC)c1ccc(/C=N/NC(=O)c2ccc3nc[nH]c3c2)c(O)c1	none
Nc1ccc(N=Nc2ccccc2)c(N)n1	SENP8 block-2 36
Cc1ccc(C(=O)NCCN2C3=NC[C@H](C(C)C)N3C[C@H]2Cc2ccc(O)cc2)cc1Br	none
COC(CNC(=O)C1CCCN(S(=O)(=O)c2c(C)noc2/C=C/c2cccs2)C1)OC (stereo not drawn)	HSP90 inh 17
Cc1ccc(NC(=O)c2ncn(CC(=O)N[C@H](C)c3cccc4ccccc34)n2)cc1C	none (no result: SENP8 block-1, HSP90 inh, SENP6 inh)
Cc1cc(N2CCCCC2)n2ncc(-c3ccc(Cl)cc3)c2n1	none

Assay outcomes deposited in PubChem by several laboratories.
